For some of these results: Potency and affinity values are given separately.

Common to all, as to parameters: scale not given: direction of the effect not stated beside the values
The target of test [1] is Protein translocase subunit SecA (Escherichia coli (strain K12)) (UniProt P10408). Kind of test: Assay to Identify E. coli SecA ATPase Inhibitors. Format: functional. The conditions noted are these: 30 µM.
Test [2] concerns the target T1, Ubiquitin-activating enzyme e1, putative (Leishmania donovani (strain BPK282A1)) (UniProt E9BSI1).
T1 sequence (whole entry): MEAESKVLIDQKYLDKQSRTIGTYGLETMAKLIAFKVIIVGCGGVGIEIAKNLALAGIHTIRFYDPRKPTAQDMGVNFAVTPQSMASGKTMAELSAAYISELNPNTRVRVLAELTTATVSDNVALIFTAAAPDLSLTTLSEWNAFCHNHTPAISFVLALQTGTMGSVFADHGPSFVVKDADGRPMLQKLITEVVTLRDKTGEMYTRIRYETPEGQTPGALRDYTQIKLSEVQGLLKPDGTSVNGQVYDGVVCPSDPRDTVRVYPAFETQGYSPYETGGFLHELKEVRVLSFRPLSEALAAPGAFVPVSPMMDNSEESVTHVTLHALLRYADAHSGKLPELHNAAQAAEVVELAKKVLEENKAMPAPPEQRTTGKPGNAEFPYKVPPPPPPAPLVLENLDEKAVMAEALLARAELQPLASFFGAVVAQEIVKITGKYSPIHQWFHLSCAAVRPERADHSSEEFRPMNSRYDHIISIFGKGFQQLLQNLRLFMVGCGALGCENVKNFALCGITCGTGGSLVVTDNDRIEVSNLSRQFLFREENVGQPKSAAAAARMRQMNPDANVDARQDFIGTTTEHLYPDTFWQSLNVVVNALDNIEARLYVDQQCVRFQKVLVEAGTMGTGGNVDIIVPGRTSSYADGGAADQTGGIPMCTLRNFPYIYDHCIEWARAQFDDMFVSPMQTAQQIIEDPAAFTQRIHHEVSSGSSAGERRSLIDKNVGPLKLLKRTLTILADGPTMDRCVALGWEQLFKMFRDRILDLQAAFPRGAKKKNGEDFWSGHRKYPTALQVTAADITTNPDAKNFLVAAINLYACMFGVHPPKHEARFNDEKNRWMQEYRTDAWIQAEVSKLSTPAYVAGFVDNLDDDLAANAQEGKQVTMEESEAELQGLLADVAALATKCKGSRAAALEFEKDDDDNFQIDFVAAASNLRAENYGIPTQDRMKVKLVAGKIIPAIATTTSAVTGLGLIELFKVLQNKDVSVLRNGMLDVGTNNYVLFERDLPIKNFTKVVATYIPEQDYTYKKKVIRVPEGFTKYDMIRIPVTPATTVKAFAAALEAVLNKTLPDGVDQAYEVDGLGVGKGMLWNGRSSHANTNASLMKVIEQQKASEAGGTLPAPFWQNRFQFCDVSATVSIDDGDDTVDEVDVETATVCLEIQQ
Kind of test: Leishmania donovani Ubiquitin Activating Enzyme (LdE1). Type of test: functional. The conditions noted are these: 30 µM.

Test [3] addresses AMP-activated protein kinase, AMPK (Homo sapiens) (UniProt P54646+O43741+P54619+Q9UGJ0+Q9Y478+Q13131+Q9UGI9). Kind of test: AMP-dependent Kinase enzyme assay. An in vitro enzyme assay that detects ADP turnover that is directly proportional to AMPK activity. This uses naive AMPK that is activated during the assay with MK-8722. Format: functional. The settings on record: 30 µM.
Test [4] deals with Sialic acid-binding Ig-like lectin 9 (Homo sapiens) (UniProt Q9Y336). Kind of test: Hs-Siglec9 ALPHAscreen SOP 20170721. The conditions noted are these: 10 µM.
In a further test the test system is Trypanosoma cruzi. Kind of test: Trypanosoma cruzi phosphomannomutase and mannose-1-phosphate guanylyltransferase assay. Type of test: functional. The conditions noted are these: 10 µM.
The target in test [5] is T2, Arginase-2, mitochondrial (Homo sapiens) (UniProt P78540).
T2 sequence (whole entry): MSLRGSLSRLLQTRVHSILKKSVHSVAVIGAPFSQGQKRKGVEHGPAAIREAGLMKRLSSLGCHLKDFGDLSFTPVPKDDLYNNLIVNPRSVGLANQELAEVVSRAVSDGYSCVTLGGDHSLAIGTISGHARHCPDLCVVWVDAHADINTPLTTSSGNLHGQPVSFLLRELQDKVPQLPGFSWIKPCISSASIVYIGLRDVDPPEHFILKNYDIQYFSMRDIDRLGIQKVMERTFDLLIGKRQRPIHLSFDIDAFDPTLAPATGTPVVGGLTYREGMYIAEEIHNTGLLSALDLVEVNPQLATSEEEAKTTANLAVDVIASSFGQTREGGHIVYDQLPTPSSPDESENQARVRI
Kind of test: in vitro enzyme assay to detect the production of urea directly proportional to the activity of Arginase II. Note: in the data most compounds retested in dose-response had high values. Format: functional. The conditions noted are these: 33.3 µM.

Test [6] addresses T3, Proteasome subunit beta (Trypanosoma cruzi) (UniProt O96673).
T3 sequence (whole entry): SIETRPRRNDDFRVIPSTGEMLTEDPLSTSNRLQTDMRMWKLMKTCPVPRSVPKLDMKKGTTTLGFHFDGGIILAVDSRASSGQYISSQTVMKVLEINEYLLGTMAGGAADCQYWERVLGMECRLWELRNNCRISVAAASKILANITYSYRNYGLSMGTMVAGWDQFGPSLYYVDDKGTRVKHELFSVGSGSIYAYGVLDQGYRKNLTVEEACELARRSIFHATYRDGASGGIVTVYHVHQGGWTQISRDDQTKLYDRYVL
Kind of test: Trypanosoma cruzi proteasome chymotrypsin-like activity (TcProtChymo) assay. Note: in the data most compounds retested in dose-response had high values. The settings on record: 9.37 µM. Format: functional.

The species named for another test is Homo sapiens. Kind of test: To identify inhibition of the IFN signalling (Jak-Stat) pathway via expression of an eGFP reporter gene under the control of an IFN-stimulated response element (ISRE) containing MxA promoter. Type of test: functional. The settings on record: 30 µM. (A reporter such as luciferase makes a cellular process visible.)
In test [7] the target is T4, Tyrosyl-tRNA synthetase, putative (Trypanosoma cruzi (strain CL Brener)) (UniProt Q4DSP6).
T4 sequence (whole entry): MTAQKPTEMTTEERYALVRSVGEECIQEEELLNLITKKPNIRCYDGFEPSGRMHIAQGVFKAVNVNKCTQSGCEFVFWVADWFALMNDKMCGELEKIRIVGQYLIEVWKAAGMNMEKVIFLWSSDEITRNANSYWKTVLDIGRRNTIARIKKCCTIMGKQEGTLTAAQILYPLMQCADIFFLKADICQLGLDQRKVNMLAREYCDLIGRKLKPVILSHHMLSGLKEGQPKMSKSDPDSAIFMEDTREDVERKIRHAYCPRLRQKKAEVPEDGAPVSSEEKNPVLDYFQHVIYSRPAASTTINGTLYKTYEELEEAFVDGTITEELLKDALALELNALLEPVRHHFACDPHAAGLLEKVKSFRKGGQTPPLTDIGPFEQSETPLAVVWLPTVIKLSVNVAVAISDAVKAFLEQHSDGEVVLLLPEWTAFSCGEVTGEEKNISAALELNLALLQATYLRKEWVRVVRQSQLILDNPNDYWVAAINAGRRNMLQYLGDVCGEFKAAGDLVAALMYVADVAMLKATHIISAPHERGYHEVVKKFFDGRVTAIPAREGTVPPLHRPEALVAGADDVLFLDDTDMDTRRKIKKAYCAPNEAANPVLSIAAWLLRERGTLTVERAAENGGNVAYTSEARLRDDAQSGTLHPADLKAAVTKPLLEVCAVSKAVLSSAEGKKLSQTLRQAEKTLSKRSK
Kind of test: Trypanosoma cruzi tyrosyl tRNA synthetase (TcYRS) _High Tyrosine SOP. Note: in the data most compounds retested in dose-response had high values. Type of test: functional. The settings on record: 30 µM.

Test [8] has as its target T4, Tyrosyl-tRNA synthetase, putative (Trypanosoma cruzi (strain CL Brener)). Kind of test: Trypanosoma cruzi tyrosyl tRNA synthetase (TcYRS) SOP. Type of test: functional. The conditions noted are these: 30 µM.
Test [9] addresses Chromo domain-containing protein 1 (Saccharomyces cerevisiae (strain ATCC 204508 / S288c) (Baker's yeast)) (UniProt P32657). Kind of test: ScCHD-1 Enzyme Inhibition Assay. Note: in the data most compounds retested in dose-response had high values. The conditions noted are these: 30 µM. Format: functional.

Chain of Sialic acid-binding Ig-like lectin 9 (Homo sapiens) (Q9Y336 whole entry): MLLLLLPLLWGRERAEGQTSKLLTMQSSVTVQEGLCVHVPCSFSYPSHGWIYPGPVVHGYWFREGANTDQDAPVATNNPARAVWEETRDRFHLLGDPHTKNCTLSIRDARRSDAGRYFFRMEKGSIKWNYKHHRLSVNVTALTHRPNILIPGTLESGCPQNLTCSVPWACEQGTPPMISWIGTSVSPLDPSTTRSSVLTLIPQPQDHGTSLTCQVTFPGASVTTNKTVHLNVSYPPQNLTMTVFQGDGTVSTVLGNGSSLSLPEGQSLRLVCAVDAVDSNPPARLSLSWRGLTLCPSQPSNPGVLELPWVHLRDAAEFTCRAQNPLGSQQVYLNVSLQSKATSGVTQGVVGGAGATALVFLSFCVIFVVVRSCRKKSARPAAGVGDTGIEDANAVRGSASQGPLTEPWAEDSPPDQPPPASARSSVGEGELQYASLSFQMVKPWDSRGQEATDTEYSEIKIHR
Chain of Chromo domain-containing protein 1 (Saccharomyces cerevisiae (strain ATCC 204508 / S288c) (Baker's yeast)) (P32657 whole entry, the tested form may be a part): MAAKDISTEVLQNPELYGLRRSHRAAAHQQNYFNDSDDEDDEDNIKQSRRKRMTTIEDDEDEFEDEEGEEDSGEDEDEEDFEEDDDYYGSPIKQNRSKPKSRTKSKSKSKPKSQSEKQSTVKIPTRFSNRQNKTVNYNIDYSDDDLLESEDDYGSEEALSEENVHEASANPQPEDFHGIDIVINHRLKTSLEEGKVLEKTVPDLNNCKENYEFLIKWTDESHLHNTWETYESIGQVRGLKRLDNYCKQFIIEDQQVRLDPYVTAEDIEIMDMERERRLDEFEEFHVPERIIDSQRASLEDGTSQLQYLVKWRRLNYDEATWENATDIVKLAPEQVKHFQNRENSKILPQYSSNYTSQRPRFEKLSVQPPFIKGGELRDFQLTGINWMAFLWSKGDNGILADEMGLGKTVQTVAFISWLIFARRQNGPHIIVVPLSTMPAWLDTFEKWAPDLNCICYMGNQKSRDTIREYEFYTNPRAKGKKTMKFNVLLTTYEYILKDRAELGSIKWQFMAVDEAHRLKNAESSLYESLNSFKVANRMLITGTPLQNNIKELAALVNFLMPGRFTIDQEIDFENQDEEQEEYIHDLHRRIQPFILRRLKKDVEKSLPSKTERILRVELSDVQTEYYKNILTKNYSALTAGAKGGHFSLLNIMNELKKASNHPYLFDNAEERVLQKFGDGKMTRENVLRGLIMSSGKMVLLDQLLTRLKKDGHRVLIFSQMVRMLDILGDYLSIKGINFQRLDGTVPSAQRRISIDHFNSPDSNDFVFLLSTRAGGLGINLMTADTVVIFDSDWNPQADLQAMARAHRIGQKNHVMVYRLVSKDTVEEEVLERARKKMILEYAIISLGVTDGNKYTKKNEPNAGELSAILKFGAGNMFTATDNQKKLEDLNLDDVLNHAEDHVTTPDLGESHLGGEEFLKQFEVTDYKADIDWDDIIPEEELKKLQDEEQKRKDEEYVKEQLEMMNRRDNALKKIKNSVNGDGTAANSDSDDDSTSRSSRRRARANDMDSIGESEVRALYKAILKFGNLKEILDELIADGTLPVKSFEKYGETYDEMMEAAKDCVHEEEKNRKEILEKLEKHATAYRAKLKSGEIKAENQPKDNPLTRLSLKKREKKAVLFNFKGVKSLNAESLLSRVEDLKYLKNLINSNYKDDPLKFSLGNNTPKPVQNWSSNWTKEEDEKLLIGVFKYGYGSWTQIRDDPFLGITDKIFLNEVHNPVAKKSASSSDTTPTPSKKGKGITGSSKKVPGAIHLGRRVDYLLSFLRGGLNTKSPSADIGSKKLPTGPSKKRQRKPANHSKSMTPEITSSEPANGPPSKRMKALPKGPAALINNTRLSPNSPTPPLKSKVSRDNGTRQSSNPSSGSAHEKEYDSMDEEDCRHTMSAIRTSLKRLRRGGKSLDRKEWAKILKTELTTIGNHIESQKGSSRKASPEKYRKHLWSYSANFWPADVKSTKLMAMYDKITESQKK
Chain of Protein translocase subunit SecA (Escherichia coli (strain K12)) (P10408 whole entry): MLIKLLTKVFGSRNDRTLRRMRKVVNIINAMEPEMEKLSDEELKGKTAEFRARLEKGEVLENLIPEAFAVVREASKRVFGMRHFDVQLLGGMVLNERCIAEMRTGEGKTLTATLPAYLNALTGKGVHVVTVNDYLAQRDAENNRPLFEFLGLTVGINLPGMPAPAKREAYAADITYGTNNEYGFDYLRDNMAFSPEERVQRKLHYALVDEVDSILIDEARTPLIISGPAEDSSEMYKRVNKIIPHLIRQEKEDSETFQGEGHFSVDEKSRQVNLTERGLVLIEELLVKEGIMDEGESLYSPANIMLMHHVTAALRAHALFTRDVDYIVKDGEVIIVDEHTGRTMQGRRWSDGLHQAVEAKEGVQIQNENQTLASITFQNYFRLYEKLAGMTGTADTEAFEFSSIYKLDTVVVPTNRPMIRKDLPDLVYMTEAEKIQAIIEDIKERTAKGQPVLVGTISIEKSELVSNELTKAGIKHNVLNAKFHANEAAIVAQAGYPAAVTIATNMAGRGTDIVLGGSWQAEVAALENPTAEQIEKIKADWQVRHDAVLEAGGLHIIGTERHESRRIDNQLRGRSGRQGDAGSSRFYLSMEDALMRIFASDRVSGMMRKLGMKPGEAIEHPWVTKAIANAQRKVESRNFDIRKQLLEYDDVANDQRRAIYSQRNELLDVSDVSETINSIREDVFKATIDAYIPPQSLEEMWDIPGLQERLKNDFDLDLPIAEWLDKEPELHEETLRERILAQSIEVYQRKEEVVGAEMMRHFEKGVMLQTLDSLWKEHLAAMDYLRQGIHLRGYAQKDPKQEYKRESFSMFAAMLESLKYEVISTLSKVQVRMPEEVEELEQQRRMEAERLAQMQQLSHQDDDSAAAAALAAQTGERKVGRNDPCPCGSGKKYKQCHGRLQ

For `Cc1cc(C)n(C2CN(CC(=O)N(C)Cc3ccc(C)o3)C2)n1`, the Percent Effect was -4.24% in [1]; 5.26% in test [2]; 17.1% in [3]; 6.03% in [4]; 2.82% in the test with Trypanosoma cruzi; 3.55% in test [5]. Besides, the Percent Effect was 9.49% in test [6]; -0.498% in the test listed under Homo sapiens; 34% in [7]; 28.6% in test [8]; -4.43% in test [9].
For the compound `O=C(Cc1cccnc1)N1CCC2(CC1)CCN(C1CCOCC1)C2`, the Percent Effect was -5.91% in test [1]; 0% in test [2]; 0.681% in [3]; -0.504% in test [4]; -1.67% with Trypanosoma cruzi; -2.76% in test [5]. Also, the Percent Effect is 1.83% in test [6]; 15.5% in the test listed under Homo sapiens; 1.07% in test [7]; -1.24% in test [8]; 1.45% in test [9].
As to `Cc1c(Br)cccc1C(=O)NC(C)CN1CCCC1=O` (stereo not drawn), the Percent Effect in test [1] is -3.78%; in test [2], 2.74%; in test [3], -2.6%; in test [4], -6.12%; with Trypanosoma cruzi, -2.35%; in test [5] it was 0.909%. Besides, the Percent Effect in test [6] was 7.1%; in the test filed under Homo sapiens it was 10%; in [7], 1.07%; in test [8], 5%; in test [9], -5.51%.
For the compound `CCS(=O)(=O)N1CCC[C@]2(C(=O)N(C)C)CN(c3ncccn3)C[C@@H]2C1`, the Percent Effect was 2.18% in [1]; 10.7% in test [2]; 3.9% in [3]; 3.64% in test [4]; 0.193% with Trypanosoma cruzi; -53.9% in [5]. In addition, the Percent Effect in test [6] was 7.52%; in the test listed under Homo sapiens it was -10.8%; in test [7], 3.12%; in test [8], 22.5%; in test [9], -10.2%.
Regarding `COc1c(CNCc2ccnc(N3CCCC3)c2)c(C)nn1C`, the Percent Effect in test [1] is -5.03%; in test [2], 3.8%; in test [3], -1.28%; in test [4], 2.4%; with Trypanosoma cruzi it was 0.103%; in test [5], -0.215%. Further, the Percent Effect in test [6] is -4.12%; in the test filed under Homo sapiens, 7.98%; in test [7], 7.29%; in [8], 15.2%; in test [9], -7.79%.
`Cc1ccc(S(=O)(=O)NC(=O)c2cccc(OCC(N)=O)c2)s1`: the Percent Effect in [1] was -3.68%; in [2], 20.2%; in test [3], -5.82%; in test [4], -5.61%; with Trypanosoma cruzi, 0.0944%; in [5] it was 4.18%. The Percent Effect in test [6] was 12%; in the test listed under Homo sapiens it was 4.54%; in [7] it was 6.4%; in test [8], 13.9%; in test [9] it was -5.68%.
For the compound `O=C1O[C@@H]2CN(Cc3cccc(F)c3)C[C@@H]2N1CCCN1CCOCC1`, the Percent Effect was -1.1% in test [1]; 10.7% in [2]; 4.3% in [3]; 9.62% in test [4]; 2.82% in the test with Trypanosoma cruzi; 12.5% in test [5]. In addition, the Percent Effect in test [6] is 21.3%; in the test listed under Homo sapiens, 9.55%; in test [7] it was 3.83%; in [8] it was 21%; in test [9], -10.6%.
For `CN(Cc1ccco1)Cc1cncc2c1CCN(c1ncccn1)C2`, the Percent Effect in test [1] is -0.988%; in [2] it was 8%; in test [3], -6.54%; in test [4], -2.14%; in the test with Trypanosoma cruzi, 3.86%; in test [5], -48.6%. For the same compound, the Percent Effect in test [6] is 14.9%; in the test listed under Homo sapiens, -4.67%; in [7], -1.04%; in [8], 2.5%; in [9], -2.02%.

Source of the values: ChEMBL document CHEMBL3988442, “University of Dundee, Small-Polar-MMV Screening Library” (2021).
